Consider 96 compounds from PubChem BioAssay AID2314 (National Center for Advancing Translational Sciences (NCATS), 2010).

Each structure is given as a SMILES string. Hit rate of the full screen: of about 300,000 compounds, about 37,000 (12%) were called active. The sample holds actives, similar compounds and a random draw of the others, so the mix is not that of the screen. No stated cut-off is given here; in the data, active means max response mostly above about 13% (no sharp cut-off); inactive means mostly below about 14%.

The nature of this assay: Cycloheximide Counterscreen for Small Molecule Inhibitors of Shiga Toxin. Further: read at 38.3 µM for the half of the compounds with a filed dose; 0% is about no effect. To be noted: cell reporter, cycloheximide protein synthesis inhibition counterscreen; active compounds read high. On the technique in general: The purpose of a counterscreen is to sort out artefacts and off-target activity.
Consider `CS(=O)(=O)n1nc(-c2ccccc2)nc1NCc1ccco1`, for which the max response was 13.9% (inactive).
In the case of `COc1ccc(CN(C)C(=O)Cc2ccsc2)c(OC)c1OC`, the max response was -2.85% (inactive).
`O=C(NCCc1ccc(Cl)cc1Cl)c1cc([N+](=O)[O-])c[nH]c1=O`: the max response is -5.02% (inactive).
In the case of `CC(=O)c1cnc(-c2ccccc2)s1` it was 35.2% (active).
For `COc1ccccc1/C=C/C(=O)NC(=S)N1CCOCC1`, the max response is 47.7% (active).
Consider `O=C(Nc1nnc(Cc2ccc(Cl)cc2)s1)c1cccnc1`, for which the max response was 1.24% (inactive).
Take `O=C(C1CCN(Cc2ccc(Cl)cc2)CC1)N1CCN(Cc2ccc3c(c2)OCO3)CC1`: the max response is -1.07% (inactive).
Regarding `CC(C)CNC(=O)C(=O)NCc1ccccc1`, the max response was -1.62% (inactive).
With `Cc1ccc(C)c(NC(CC(=O)c2ccccc2)C(=O)OCC(=O)c2cccs2)c1` (stereo unspecified) the figure was -1.02% (inactive); with `CC(C)(C)c1cnnn1-c1ccc([N+](=O)[O-])cc1`, 6.21% (inactive).
For the compound `O=C(Nc1ccc(Cl)cc1)Nc1nnc(/C=C/c2ccccc2)s1`, the max response was 6.47% (inactive).
Regarding `CCN(C(=O)CN1C(=O)/C(=C/c2ccc(F)cc2)SC1=S)C1CCS(=O)(=O)C1` (stereo unspecified), the max response is -13.6% (inactive).
In the case of `CCOc1ccc2c(c1)c(=O)c(S(=O)(=O)c1ccc(C)cc1)cn2CC`, the max response was -0.573% (inactive).
For `Cc1ccc(-c2nnc(-c3ccc(NC(=O)c4cccs4)cc3)o2)cc1`, the max response was -3.98% (inactive).
In the case of `Cc1ccc(-c2cc(C(=O)Nc3nn[nH]n3)c3ccccc3n2)c(C)c1` it was -3.28% (inactive).
With `COc1ccc(CN2CN(C3CCCC3)CSC2=S)cc1`, the max response is 3.32% (inactive).
With `O=C(NCc1cccs1)c1ccc(Br)o1` the figure was 6.23% (inactive).
In the case of `NS(=O)(=O)c1ccc(CCNC(=O)c2ccc(Cl)cc2[N+](=O)[O-])cc1`, the max response is -2.71% (inactive).
With `CCN(CC)C(=O)Oc1ccc(Br)cc1C(=O)Nc1ccc(F)c(Cl)c1`, the max response is 11% (inactive).
Turning to `Cc1cc(C)c2nc(NC(=O)C3CCCO3)sc2c1` (stereo unspecified), the max response was 44.3% (active).
As for `c1ccc2sc(C3CCCNC3)nc2c1` (stereo unspecified), the max response is 30.8% (active).
In the case of `Cc1cc2oc(=O)cc(CN(C)Cc3ccc(OC(F)F)cc3)c2cc1Cl`, the max response was -1.16% (inactive).
In the case of `CC(C)NC(=O)/C(C#N)=C\c1ccc(N(C)C)c(Br)c1` it was 27.9% (active); in that of `COc1cc(CCC(=O)OCC(=O)Nc2cccc(S(N)(=O)=O)c2)cc(OC)c1OC`, -3.66% (inactive).
Take `CCN1CCN(C(=O)CSc2ccc(C)cc2)CC1`: the max response is 15.7% (active).
Take `COc1cc2c(cc1/C=C1/NC(=O)N(c3ccccc3)C1=O)OCO2`: the max response is 6.72% (inactive).
In the case of `O=C(COc1ccc2c3c(c(=O)oc2c1)CCCC3)NCC(O)c1ccccc1` (stereo unspecified) it was -1.36% (inactive).
With `COc1ccc(CCN(C)C(=O)C23CC4CC(CC(Cl)(C4)C2)C3)cc1OC`, the max response was 6.24% (inactive).
As for `CC(C)CNc1ncnc2c1cnn2Cc1ccc(Cl)cc1`, the max response is -1.18% (inactive).
As to `CC(C)OCCCNc1ncnc2c1[nH]c1ccc(F)cc12`, the max response is 39% (active).
As to `CCOC(=O)C(C)n1cnc2c(nnn2-c2cccc(OC)c2)c1=O` (stereo unspecified), the max response is 35.4% (active).
Consider `O=C(c1ccc2c(c1)OCO2)N1CCN(C(=O)c2ccco2)CC1`, for which the max response was -3.05% (inactive).
With `COc1ccc(/C(C)=N\NC(=O)c2ccc(-c3ccccc3)cc2)c(F)c1` the figure was 0.503% (inactive); with `Cc1ccccc1N1C(=O)C(Oc2ccc(Cl)cc2)C1CNCC1CCCO1` (stereo unspecified), 0.428% (inactive); with `Nc1nc(Nc2ccccc2)nc(NCCO)c1[N+](=O)[O-]`, 0.849% (inactive).
With `Cc1c(Cl)cccc1NC(=O)NCCCN1CCCC1=O` the figure was -0.801% (inactive); with `O=C(c1ccccc1F)N(Cc1ccccc1)Cc1ccccc1`, -2.08% (inactive).
In the case of `Cn1c(Cn2nnc3ccccc32)nnc1SCC(=O)c1ccccc1F` it was 1.74% (inactive); in that of `CCc1c(C)nc2cc(-c3cccs3)[nH]n2c1=O`, 29.6% (active).
For `O=C(CSc1ccc(-c2ccc(F)cc2)nn1)Nc1ccc2c(c1)OCCO2`, the max response was 10.9% (inactive).
With `COc1cccc(NC(=O)CN(C)C(=O)c2ccccc2CCc2ccccc2)c1` the figure was -2.98% (inactive); with `Cc1cc(C)nc(S/C=C/C(=O)c2ccccc2)n1`, 109% (active); with `COc1cccc2sc(NNC(=O)c3nc4ccccc4s3)nc12`, 12.4% (inactive).
As for `CCC(=O)Nc1ccc(S(=O)(=O)Nc2c(NC)c3ccccc3oc2=O)cc1`, the max response is 11% (inactive).
Regarding `O=C(CN1C(=O)/C(=C/c2ccccc2F)Sc2ccccc21)NCc1cccnc1`, the max response is 8.85% (inactive).
For the compound `COc1ccccc1C(=O)N1C(CC(=O)Nc2ccccc2C)C(=O)NC2CCCCC21` (stereo unspecified), the max response was -3.1% (inactive).
With `COc1ccc(C(=O)Nc2ccc3nc(N4CCCCC4)cc(C)c3c2)cc1OC`, the max response was -1.84% (inactive).
With `C#CCNc1ccc(C(=O)OCC)cc1`, the max response was 31.8% (active).
Consider `CCNc1nc(NC(C)C)nc(N2CC(=O)N(CC(=O)OCC)C2=N)n1`, for which the max response was -5.32% (inactive).
Turning to `COC(=O)c1cccc(N(CC(=O)NCC2CCCO2)C(=O)CCC(=O)Nc2cc(C)on2)c1` (stereo unspecified), the max response is -2.44% (inactive).
For `c1ccc(Cc2ccc(OCCn3ccnc3)cc2)cc1`, the max response was 12% (inactive).
In the case of `O=C(Nc1nnc(SCc2ccc(Cl)cc2Cl)s1)C1COc2ccccc2O1` (stereo unspecified), the max response was -3.01% (inactive).
With `O=C(/C=C/c1ccc2c(c1)OCO2)NCc1ccc(F)cc1` the figure was 9.99% (inactive); with `Fc1ccccc1OCCSc1nc2ccccc2o1`, 26.3% (active); with `CC1CCN(C(=O)C2CCN(S(=O)(=O)N3CCC4(CC3)OCCO4)CC2)CC1`, 5.25% (inactive).
Take `O=C(Nc1nnc(SCc2c(Cl)cccc2Cl)s1)c1cccc([N+](=O)[O-])c1`: the max response is 8% (inactive).
Consider `COc1ccc(C2CC(c3ccccc3)=NN2C(=O)c2ccc(Cl)c([N+](=O)[O-])c2)cc1` (stereo unspecified), for which the max response was 12.9% (inactive).
Turning to `Cc1ccc(NC(=S)NC(=O)/C=C/c2ccc(Cl)cc2)cc1`, the max response is 8.42% (inactive).
For the compound `Cc1ccc(NC(=O)OCc2cncs2)cc1`, the max response is 28.5% (active).
`Nc1nc(SCC(=O)NCCN2CCOCC2)nc2sc3c(c12)CCC3`: the max response was -2.27% (inactive).
Take `O=C(Nc1cccc(NC(=O)c2ccc(Br)cc2)c1)c1ccccc1`: the max response was 2.45% (inactive).
For `COc1ccc(/C=N/Nc2ncnc3sc4c(c23)CCCC4)cc1O`, the max response is 27.5% (active).
Turning to `O=C(O)c1ccc(NC(=O)c2cn(-c3ccccc3)nc2-c2ccc(Cl)cc2)cc1`, the max response was 10.4% (inactive).
With `COc1ccc(NC(=O)CSc2ccc(-c3ccco3)nn2)c(OC)c1` the figure was 9.5% (inactive); with `O=C(C1CCCN(S(=O)(=O)c2ccc([N+](=O)[O-])cc2)C1)N1CCCCC1` (stereo unspecified), 1.11% (inactive).
Turning to `CCCNC(=O)CCc1c(C)nc2c(c(C)nn2-c2ccc(C)cc2)c1C`, the max response was -2.97% (inactive).
For the compound `Cc1ccc(-c2nc(CSCC(=O)NC3CCN(Cc4ccccc4)CC3)c(C)o2)cc1`, the max response was -6.12% (inactive).
As for `Cc1ccccc1NC(=O)CSc1nc2ccc(Nc3nc(N4CCOCC4)nc(N4CCOCC4)n3)cc2s1`, the max response is -3.62% (inactive).
With `S=C(NCCc1ccccc1)NCc1ccccc1Cl`, the max response was 2.05% (inactive).
Regarding `O=C(Nc1cc2ccccc2oc1=O)C1CCCCC1`, the max response was 34.2% (active).
In the case of `CCc1c(C)sc(NC(=O)/C=C/c2ccc3c(c2)OCO3)c1C(=O)OC`, the max response is 16.3% (inactive).
With `CC(C)(C)NC(=O)C(=O)NN=C1CCCCCCC1`, the max response is 17.4% (inactive).
With `O=C(CCc1nnc2ccc(NCCCN3CCCC3=O)nn12)NCc1ccccc1Cl` the figure was -2.54% (inactive).
On to `CCC(C(=O)OC)n1cnc2scc(-c3ccc(C)cc3)c2c1=O` (stereo unspecified), for which the max response was 0.506% (inactive).
Turning to `C[n+]1cc(-c2ccccc2)oc1-c1ccccc1`, the max response is 52.4% (active).
Regarding `CCC(C)NC(=O)c1ccc(N2CCC3(CC2)OCCO3)c([N+](=O)[O-])c1` (stereo unspecified), the max response was 20% (active).
Regarding `Cc1ccc(N(CC(=O)NCC2CCCO2)C(=O)CNS(=O)(=O)c2ccc(Cl)cc2)cc1` (stereo unspecified), the max response is -3.88% (inactive).
In the case of `O=C(Nc1ccncc1)c1ccc(Cl)c([N+](=O)[O-])c1`, the max response is -2.17% (inactive).
Consider `COc1ccc(OCC(=O)N2CCN(C(=O)c3cccs3)CC2)cc1`, for which the max response is -2.3% (inactive).
With `Cc1cccc(NC(=O)c2nc[nH]c2C(=O)NCC(=O)OCc2ccccc2)c1`, the max response was 1.03% (inactive).
As to `COC(=O)c1ccccc1NC(=O)CSc1nnnn1C`, the max response was 3.16% (inactive).
With `CC[C@H](C)[C@H](NC(=O)[C@@H](N)CCC(=O)O)C(=O)N[C@@H](CC(C)C)C(=O)N[C@@H](CC(=O)O)C(=O)N[C@H](C(=O)N1CCC[C@H]1C(=O)N[C@@H](CO)C(=O)N[C@H](C(=O)O)[C@@H](C)O)C(C)C` the figure was 0.56% (inactive); with `NC(=O)C1=C[C@@H](c2csc3ccccc23)C[C@@H](OCc2ccc(CO)cc2)O1`, -2.5% (inactive); with `CCn1c(SCC(=O)c2ccc(Cl)s2)nnc1-c1cccs1`, 24.2% (active).
As for `CC(C)(C)NC(=O)c1cc(NC(=O)c2ccco2)cc(NC(=O)c2ccco2)c1`, the max response is -2.77% (inactive).
For the compound `CC(=O)Nc1ccc(SCC(=O)Nc2ccccc2Oc2ccccc2)cc1`, the max response is 0.468% (inactive).
Turning to `CCCCC(=O)Nc1cc(C)c2c(=O)oc3ccccc3c2n1`, the max response is 10.7% (inactive).
In the case of `CN(C)c1ccc(C2N(C)C(=O)c3ccccc3N2C)cc1` (stereo unspecified) it was -2.11% (inactive); in that of `CC(C)NC(=O)c1ccc(Cl)cc1Cl`, 8.78% (inactive).
On to `CCOc1ccccc1NC(=S)NC(=O)CCc1ccccc1`, for which the max response was 1.38% (inactive).
With `O=C(CCN1CCCO1)N1CCCC(N2CCN(c3cccc(C(F)(F)F)c3)CC2)C1` (stereo unspecified) the figure was 7.08% (inactive); with `COc1ccccc1CSc1ncc(-c2ccc([N+](=O)[O-])cc2)[nH]1`, 29.2% (active).
With `CC1=C(C(=O)OCC2CCCCC2)C(c2ccc(F)cc2)NC(=O)N1` (stereo unspecified) the figure was -1.88% (inactive); with `Cc1ccc(S(=O)(=O)NCC(=O)N2CCOCCOCCOCCOCC2)cc1`, -3.49% (inactive).
With `CCc1cccc(NC(=O)CCCN2C(=O)C(c3ccccc3)Oc3cccnc32)c1` (stereo unspecified), the max response was 11.2% (inactive).
Turning to `O=C(NC1CCCC1)C(c1ccco1)N(C(=O)c1ccco1)c1ccc(F)cc1` (stereo unspecified), the max response is -3.92% (inactive).
